GALK inh: blocks human galactokinase activity; P51570; Purified GALK, Kinase-Glo residual ATP luminescence; Potency, µM (series often up to 57.5 µM), for inactives: at the highest dose activity change, negative = inhibition, most hits filed as inhibitors; 270,000 compounds, 0.007% hits; AID 1868
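Luminescence from leftover ATP (Ultra-Glo luciferase/luciferin) served as read-out after a 1 h room-temperature reaction of 5 nM GALK with 35 uM ATP and 100 uM galactose.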
TrxR1 substrate: is turned over as a substrate by rat TrxR1; purified TrxR1 substrate turnover, NADPH consumption readout; Potency, µM (highest dose often 114 µM), for inactives: at the top dose activity change, negative = substrate turnover; 390,000 compounds, 0.01% hits; O89049; further: nearly all actives have a fitted effect of over 50% in size
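Rat TrxR1, dispensed at 90 nM, was prereduced with 400 uM NADPH (final) for 5 min at ~22 deg C, then incubated with compound 15 min before 400 uM selenite. A first-read NADPH fluorescence drop versus no-compound background flagged substrates.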
Eya2 phos inh: inhibitors of human Eya2 phosphatase activity; O00167; Potency, µM (titrated, usually from 76.9 µM), for inactives: top-dose activity, negative = inhibition, hits mostly inhibitors; 330,000 compounds, 0.006% hits; recombinant Eya2, OMFP fluorescence dephosphorylation (OMFP is methylfluorescein phosphate); AID 488837
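Eya2 (0.2 uM) preincubated 10 min at ambient with compound, then OMFP substrate added at 50 uM; 10 min reaction in 50 mM HEPES pH 7.5, 50 mM NaCl, 5 uM MgCl2, 0.05% BSA, 1 mM DTT. Fluorescence read at Ex 485/Em 525 nm.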
RGS4 inhibitor: blocks human RGS4-accelerated GTP hydrolysis; AID 504845; 390,000 compounds, 0.039% hits; Transcreener GDP fluorescence polarization, RGS4-accelerated GTP hydrolysis; Potency, µM (series often up to 114 µM), without a hit: at the highest dose activity change, negative = inhibition, hits mostly inhibitors; P49798; further: nearly all actives have a fitted effect of over 75% in size
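MLSMR compounds (23 nl, pin-transferred) preincubated 10 min at room temperature with a 500nM (2x) first reagent, then RGS4 at 900nM (2x) plus Transcreener GDP mix added; fluorescence polarization (620/688 nm) read before and after 90 min at 30 °C.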
USP2a block: blocks human ubiquitin-specific protease USP2a | O75604 | USP2 core, Ub-CHOP2 coupled fluorogenic reporter, 485/531 | Potency, µM (series often up to 38.3 µM), for the others: top-dose activity change, negative = inhibition, usual class: inhibitors | 330,000 compounds, 0.01% hits | AID 463254;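 further: plate controls were DMSO wells for no effect and full inhibition by NEM control for full effect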
Target sequence (O75604 whole entry, looked up): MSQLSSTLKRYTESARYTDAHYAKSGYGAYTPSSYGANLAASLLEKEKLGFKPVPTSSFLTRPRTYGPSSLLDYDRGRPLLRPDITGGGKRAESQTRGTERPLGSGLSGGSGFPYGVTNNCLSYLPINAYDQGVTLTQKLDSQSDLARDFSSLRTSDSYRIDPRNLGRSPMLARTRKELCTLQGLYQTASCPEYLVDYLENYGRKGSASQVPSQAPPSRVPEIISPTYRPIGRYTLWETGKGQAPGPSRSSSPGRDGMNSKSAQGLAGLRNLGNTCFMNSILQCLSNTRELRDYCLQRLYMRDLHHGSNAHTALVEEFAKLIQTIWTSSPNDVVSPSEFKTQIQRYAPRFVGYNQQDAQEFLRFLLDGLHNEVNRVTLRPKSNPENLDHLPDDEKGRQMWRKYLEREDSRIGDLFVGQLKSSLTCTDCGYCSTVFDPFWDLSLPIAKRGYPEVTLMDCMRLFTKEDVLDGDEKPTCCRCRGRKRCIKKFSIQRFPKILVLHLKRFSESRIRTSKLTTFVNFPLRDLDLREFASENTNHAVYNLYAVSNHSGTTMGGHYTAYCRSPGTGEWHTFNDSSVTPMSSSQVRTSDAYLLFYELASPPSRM
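USP2 core (10nM final) preincubated 30min RT with compound in 20mM Tris-HCl pH 8.0, 2mM CaCl2, 2mM beta-mercaptoethanol, 0.05% CHAPS; 25nM Ub-CHOP2 plus 25nM reporter substrate added, fluorescence (Ex485/Em531) read after 60min.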
rTrxR1 inhibitor: blocks rat thioredoxin reductase 1 | O89049 | recombinant rTrxR1, NADPH fluorescence consumption, selenite substrate | Potency, µM (highest dose often 114 µM), for inactives: top-dose activity change, negative = inhibition, usual class: inhibitors | 390,000 compounds, 1% hits | AID 588453; further: nearly all actives have a fitted effect of over 65% in size
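Rat TrxR1 (90 nM in the dispensed reagent) was pre-reduced with 400 uM NADPH for 5 min at room temperature, then incubated with compound for 15 min. After 400 uM selenite was added, NADPH fluorescence (Ex 340/Em 450 nm) was followed for 8 min.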
Active calls of the source: *; ? = inconclusive; · = no result shown; ! = a repeat was not active; [ ] = remark or other dose. Most compounds without a hit are left out; they make up all but 1% or so of the library. The call rests on the fitted dose curve; in most records, active means well fitted curve in the direction sought with a large enough effect; inconclusive means small, poorly fitted or top-dose-only effect, or another doubt; inactive means no such curve, though single readings can be large; an effect the other way counts as inactive or inconclusive. Unless noted, on the % scale 0 is the no-effect control and ±100 the full control effect; potency means the concentration at half of the fitted maximal effect.

SMILES	GALK inh	TrxR1 substrate	Eya2 phos inh	RGS4 inhibitor	USP2a block	rTrxR1 inhibitor
Fc1ccc(C2=CC(c3ccc(Br)o3)n3ncnc3N2)cc1 (stereo not drawn)	3%	29%	20%	?	?	7.9µM*
COc1ccccc1CN1CC(C(=O)N(C)Cc2ccc(C)o2)CCC1=O (stereo not drawn)	-5%	7%	-6%	-9%	3%	35µM*
CSc1nc(O)c(C(c2cccc([N+](=O)[O-])c2)c2c(O)nc(SC)[nH]c2=O)c(=O)[nH]1	-3%	-14%	4%	19%	-1%	45µM*
CC(C)c1c(O)nc(SCc2ccc(F)cc2)[nH]c1=O	-1%	11%[57.1 µM]	-24%	-52%	1%	32%[57.1 µM]
O=C(O)/C=C/C(=O)Nc1ccc(C(=O)c2ccccc2)cc1	2%	-14%	1%	-1%	0%	1%
CN(C)c1ccc(/C=C/c2cccc3cc4ccccc4nc23)cc1	·	-5%	·	·	·	?
COc1ccc2c(c1)C/C(=C\c1ccc(N(C)C)cc1)C2=O	·	-15%	·	·	·	0%
Cc1ccc(C(=O)c2no[n+]([O-])c2C(=O)c2ccc(C)cc2)cc1	·	-3%	9%	-31%	1%	0.89µM*
COc1cccc(CNC(=O)CSc2c3c(nc4ccc(Cl)cc24)CCCC3)c1OC	·	-1%	·	-9%	·	8%
O=C(CSc1nnc(C2CCCCC2)n1-c1ccccc1)NCc1ccco1	-3%	13%	4%	-32%	1%	13µM*
Cc1ccc(C(CC(=O)N2CCOCC2)c2ccco2)cc1 (stereo not drawn)	0%	2%	-21%	-43%	3%	45µM*
CCCC(=O)Nc1nnc(S(=O)(=O)N(C)Cc2ccco2)s1	-2%	-3%	12%	?	1%	40µM*
CN(Cc1ccncc1)C1CC(=O)N(c2ccc(Cl)cc2)C1=O (stereo not drawn)	2%	-9%	14%	8%	0%	13%[57.1 µM]
CC(C)C[C@@H](CN=[N+]=[N-])N1CCN(CCc2ccccc2)CCC1=O	·	2%	·	·	·	1%
O=C(CSc1nc2ccc(Cl)cc2[nH]1)N1CCN(C(=O)c2ccco2)CC1	0%	6%	-2%	-14%	5%	16µM*
C=CC(=O)Oc1ccc(N2Cc3ccccc3C2=O)cc1	·	-2%	·	-24%	·	3.5µM*
Cn1nc(-c2cccnc2)nc2c(=O)n(C)c(=O)nc1-2	·	?	·	-19%	·	-21%
CS(=O)(=O)Nc1ccc([N+](=O)[O-])cc1OC1CCCCC1	·	·	·	8.4µM*!	·	·
CCOC(=O)c1c(-c2ccc(C)o2)csc1NC(=O)CN1CCCCC1	0%	9%[57.1 µM]	-10%	?	-1%	-59%
Oc1ccc(Cl)cc1C1=NNC(c2cccs2)C1 (stereo not drawn)	-2%	4%	7%	-8%[11.4 µM]	5%	?
CN(C1=C(NC(=O)c2ccccc2)C(=O)c2ccccc2C1=O)C1CCS(=O)(=O)C1 (stereo not drawn)	0%	-3%	-14%	-54%	1%	50µM*
C(=C\c1ccnc2ccccc12)/c1ccc(N2CCOCC2)cc1	·	-8%	·	·	·	-11%
O=C(COc1ccccc1C(=O)Nc1ccccc1)Nc1ccc(Br)cc1	·	-3%	·	·	·	-10%
O=C(/C=C/c1ccc([N+](=O)[O-])cc1)c1cccnc1	0%	-4%	3%	?	1%	32µM*
O=S1(=O)CCO[C@H]2CCCC[C@@H]2N1Cc1ccc(Cl)cc1	·	-6%	·	·	·	-10%
SMILES	GALK inh	TrxR1 substrate	Eya2 phos inh	RGS4 inhibitor	USP2a block	rTrxR1 inhibitor
O=C(Cc1ccc(Cl)cc1)NN1C(=O)c2ccccc2C1=O	-1%	5%	3%	-6%[11.4 µM]	1%	19%
NCCCNc1ccc(Br)cn1	·	3%	·	10%	·	8%
COc1ccc(CCN2CC(C(=O)N(C)Cc3ccc(C)o3)CCC2=O)cc1 (stereo not drawn)	4%	1%	5%	-10%	4%	50µM*
Cc1ccc(S(=O)(=O)CCC(=O)N2CCN(c3ccc([N+](=O)[O-])cc3)CC2)cc1	9%	-2%	-6%	-44%	1%	28µM*
O=S(=O)(c1ccc2ncccc2c1)N1CCN(c2nc(-c3cccs3)nc3ccccc23)CC1	·	4%	·	-10%	·	9%
Cc1cc(=O)[nH]c(N/N=C2/CCCC/C2=C\c2ccccc2)n1	9%	-2%	1%	16%[11.4 µM]	1%	40µM*
CN(Cc1ccccc1)c1ccc(C=O)cc1	·	-6%	·	·	·	-7%
CN(C(=O)COC(=O)c1ccc(Br)c([N+](=O)[O-])c1)c1c(N)n(Cc2ccccc2)c(=O)[nH]c1=O	·	-7%	0%	-34%	1%	40µM*
CC1CCN(c2nc(-c3ccco3)c3c(c2C#N)CC(C)(C)OC3)CC1	-2%	21%	-16%	?	-1%	8.9µM*
CCCS(=O)(=O)c1ncc(Cl)c(C(=O)Nc2ccc(S(=O)(=O)Nc3ncccn3)cc2)n1	-4%	-3%	4%	-35%	2%	45µM*
Fc1ccc(Nc2nc(SCc3ccccc3F)nc3ccccc23)cc1	·	-2%[57.1 µM]	·	-25%	·	11%[57.1 µM]
CCCn1c(/C=C/c2ccco2)nc2ccccc21	-1%	14%	-25%	-36%	2%	50µM*
CCc1oc2ccccc2c1C(=O)CCN1CCCCC1	2%	4%	0%	?	-2%	0.11µM*
Cc1ccc(C(=O)NCC(=O)NCC(=O)OCC(=O)c2ccc(Br)cc2)cc1	1%	7%	1%	24%	-1%	23%
CCN1CCc2c(sc(NC(=S)NC(=O)c3ccccc3)c2C#N)C1	0%	-8%	0%	?	5%	18µM*
Cc1cccc(NCCC(=O)c2ccc(Br)cc2)c1	-2%	-3%	-12%	-22%	0%	25µM*
CSc1nnc(-c2ccco2)c(-c2ccco2)n1	-3%	-9%	3%	9%[11.4 µM]	0%	16µM*
CCCn1cnc2c1c(=O)n(CCCCC(C)=O)c(=O)n2C	·	5%[57.1 µM]	3%	24µM*!	·	11%[57.1 µM]
N#CC(C#N)=C1C=CC=CN1/C(=C\c1ccccc1)C(=O)c1cccs1	·	9%	-2%	-48%	3%	0.45µM*
